In PubChem BioAssay (NCATS):
Records with an inconclusive call do not appear. This is one part of the list. The source made the active and inactive calls. Unless noted, calls come from the whole dose curve; as a rule, active = well fitted curve in the direction sought with a large enough effect; inconclusive = small, poorly fitted or top-dose-only effect, or another doubt; inactive = no such curve, though single readings can be large; an effect the other way counts as inactive or inconclusive.

Assays:
[1] = target: Lethal(3)malignant brain tumor-like protein 1 (Homo sapiens) (UniProt Q9Y468); experiment: qHTS Assay for the Inhibitors of L3MBTL1: Hit Validation (AID 540279); conditions: L3MBTL1 methyl-lysine binding inhibition, biochemical qHTS; note: potency is the fitted concentration of half-maximal effect; nearly all actives have a fitted effect of over 70% in size
Outline: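 L3MBTL1 (50 nM final) preformed 30 min with biotinylated H3(1-15)K9me1 peptide (75 nM), then compound 30 min at room temperature. Streptavidin donor and nickel chelate acceptor AlphaScreen beads (10 ug/mL each final) added for 30 min before read.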

[2] = target: DNA polymerase kappa (Homo sapiens) (UniProt Q9UBT6); experiment: qHTS for Inhibitors of Polymerase Kappa: Confirmatory Assay for Cherry-picked Compounds (AID 720501); conditions: purified Pol-kappa, fluorescent strand-displacement substrate; note: potency is the fitted concentration of half-maximal effect
Outline: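 10 nM human Pol-kappa was preincubated with compound 15 min at room temperature, then 50 nM (final) primer/template substrate with TAMRA-labeled reporter strand and BHQ-2-labeled template added. Fluorescence (Ex 525, Em 598 nm) read at 0 and 10 min.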

[3] = target: DNA polymerase eta (Homo sapiens) (UniProt Q9Y253); experiment: qHTS for Inhibitors of Polymerase Eta: Confirmatory Assay for Cherry-picked Compounds (AID 720502); conditions: Pol eta primer extension, TAMRA/BHQ fluorescence, 10 min; note: potency is the fitted concentration of half-maximal effect
Outline: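 Human Pol eta at 10 nM was preincubated with compound for 15 min at room temperature. Reaction was started with TAMRA/BHQ-2-labelled primer-template substrate (50 nM final), with fluorescence read at 0 and 10 min (ex 525, em 598 nm).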

[4] = target: Cytochrome P450 2C9 (Homo sapiens) (UniProt P11712); experiment: qHTS Assay for Inhibitors and Substrates of Cytochrome P450 2C9 (AID 883); conditions: recombinant CYP2C9, luciferin-H luminescence, 60 min; series mostly up to 57.1 µM; note: nearly all actives have a fitted effect of over 60% in size
Outline: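 Human CYP2C9 (10nM) with Luciferin-H at 100uM (its KM) in 25mM KPO4; compound preincubated 10 min at 37C, then NADPH regeneration for 60 min at 37C. Luciferin read by luminescence after detection reagent; normalized to 57uM sulphaphenazole as full inhibition.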

[5] = Cell Viability - LYMP2-001 (AID 921); conditions: LYMP2-001 lymphoblastoid cell viability; series mostly up to 92.2 µM; note: potency is the fitted concentration of half-maximal effect; nearly all actives have a fitted effect of over 70% in size
Outline: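 Human lymphoblastoid cells (Coriell), 2500 per well, were preincubated 5 hr at 37 C, then exposed to compounds in complete medium for 24 hr at 37 C. Cellular ATP was read by CellTiter-Glo luminescence; AC50 from Hill fits of concentration-response data.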

[6] = MultiTox-Fluor Cytotoxicity Assay - LYMP1-002 - Dead Cells (AID 960); conditions: LYMP1-002 lymphoblastoid cells, dead-cell protease fluorescence; series mostly up to 46.1 µM; note: potency is the fitted concentration of half-maximal effect; nearly all actives have a fitted effect of over 60% in size
Outline: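 LYMP1-002 cells 2500/well; 5 hr 37 C pre-incubation; compound 16 hr 37 C; MultiTox-Fluor reagent 60 min RT; dead-cell fluor Ex/Em 485/520. Norm. to DMSO (0%) vs 15 uM tetraoctylammonium bromide (100%); Hill AC50.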

[7] = MultiTox-Fluor Cytotoxicity Assay - LYMP1-003 - Dead Cells (AID 961); conditions: LYMP1-003 lymphoblastoid cells, dead-cell protease fluorescence; series mostly up to 92.2 µM; note: potency is the fitted concentration of half-maximal effect; nearly all actives have a fitted effect of over 70% in size
Outline: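 LYMP1-003 human lymphoblastoid cells (2500/well) exposed to compound 16 h at 37 C in complete medium; dead-cell protease read with bis-AAF-R110 fluorescence (Ex/Em 485/520) after 60 min at room temperature. Normalized to DMSO and 15 uM tetraoctylammonium bromide; AC50 from Hill fit.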

[8] = Cell Viability - LYMP2-003 (AID 965); conditions: LYMP2-003 lymphoblastoid cell viability; series mostly up to 92.2 µM;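 note: potency is the fitted concentration of half-maximal effect; cells exposed to compounds for 24 h before reading; nearly all actives have a fitted effect of over 50% in size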
Outline: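 Human lymphoblastoid cells (2500/well) were pre-incubated 5 hr at 37 C, then exposed to compounds over a concentration range for 24 hr at 37 C. Intracellular ATP was read by CellTiter-Glo luminescence; AC50 came from Hill-equation fits.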

[9] = Cell Viability - LYMP2-004 (AID 966); conditions: LYMP2-004 lymphoblastoid cell viability, qHTS; series mostly up to 92.2 µM; note: potency is the fitted concentration of half-maximal effect; nearly all actives have a fitted effect of over 65% in size
Outline: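 Cells seeded 2500/well, rested 5 hr at 37 C, dosed across a concentration series, incubated 24 hr at 37 C, then CellTiter-Glo added for 30 min at room temperature and luminescence read. Hill fitting gave AC50.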

[10] = Cell Viability - LYMP2-009 (AID 968); conditions: LYMP2-009 lymphoblastoid cell viability; series mostly up to 92.2 µM; note: potency is the fitted concentration of half-maximal effect; nearly all actives have a fitted effect of over 55% in size
[11] = Cell Viability - LYMP2-011 (AID 969); conditions: LYMP2-011 lymphoblastoid cells viability; series mostly up to 92.2 µM; note: potency is the fitted concentration of half-maximal effect; nearly all actives have a fitted effect of over 60% in size
Outline: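 2500 cells/well, 5 hr 37 C; compound added, 24 hr 37 C; CellTiter-Glo 30 min RT; luminescence. qHTS concentration-response, Hill-equation AC50. Tetraoctylammonium bromide positive control.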

[12] = Cell Viability - LYMP2-013 (AID 970); conditions: LYMP2-013 lymphoblastoid cells viability; series mostly up to 92.2 µM; note: potency is the fitted concentration of half-maximal effect; nearly all actives have a fitted effect of over 55% in size
Outline: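 qHTS; 2500 lymphoblastoid cells/well; 5 hr 37 C settle; cpd 24 hr 37 C; CellTiter-Glo, 30 min RT; luminescence. AC50 = Hill fit.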

[13] = Cell Viability - LYMP2-019 (AID 973); conditions: LYMP2-019 lymphoblastoid cell line viability; series mostly up to 92.2 µM; note: potency is the fitted concentration of half-maximal effect; nearly all actives have a fitted effect of over 55% in size
Outline: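 Luminescent ATP read-out (CellTiter-Glo, 30 min room temperature) served as the viability measure after 24 hr treatment of lymphoblastoid cells at 37 C. Concentration-response data were fitted to the Hill equation for AC50.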

[14] = Cell Viability - LYMP2-021 (AID 974); conditions: LYMP2-021 lymphoblastoid cells viability; series mostly up to 92.2 µM;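 note: potency is the fitted concentration of half-maximal effect; compound exposure lasts 24 hours at 37 °C; nearly all actives have a fitted effect of over 55% in size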
Outline: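 Plate 2500 lymphoblastoid cells per well and incubate 5 hr at 37 C. Add compounds over a concentration range and incubate 24 hr at 37 C. Add CellTiter-Glo, wait 30 min at room temperature, read luminescence.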

[15] = Cell Viability - LYMP2-023 (AID 975); conditions: LYMP2-023 lymphoblastoid cell viability; series mostly up to 92.2 µM
Outline: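 2500 cells/well, 5 hr 37 C; cpd 24 hr 37 C; CellTiter-Glo, 30 min RT; luminescence. qHTS conc-response, Hill fit -> AC50. Pos ctrl tetraoctylammonium bromide.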

[16] = Cell Viability - LYMP2-025 (AID 976); conditions: LYMP2-025 lymphoblastoid cell viability; series mostly up to 92.2 µM; note: potency is the fitted concentration of half-maximal effect
Outline: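 Seed 2500 LYMP2-025 cells/well; 5 hr at 37 C; add compound; 24 hr at 37 C; add CellTiter-Glo; 30 min RT; read luminescence. AC50 from Hill-modelled concentration-response.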

[17] = Cell Viability - LYMP2-002 (AID 977); conditions: LYMP2-002 lymphoblastoid cell viability, qHTS; series mostly up to 92.2 µM;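 note: potency is the fitted concentration of half-maximal effect; compound exposure lasted 24 h at 37 °C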
Outline: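 Human lymphoblastoid LYMP2-002 cells, 2500 per well, exposed to compounds for 24 h at 37 C in complete medium; viability read as intracellular ATP by CellTiter-Glo luminescence, AC50 from Hill fits.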

[18] = Cell Viability - LYMP2-006 (AID 978); conditions: LYMP2-006 lymphoblastoid cell viability, qHTS; series mostly up to 92.2 µM; note: potency is the fitted concentration of half-maximal effect; nearly all actives have a fitted effect of over 60% in size
Outline: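 Human lymphoblastoid cells, 2500 per well, were preincubated 5 hr at 37 C, then exposed to compounds for 24 hr at 37 C in complete medium. Viability was read as intracellular ATP by CellTiter-Glo luminescence; AC50 from Hill-equation fits of qHTS concentration-response data.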

[19] = Cell Viability - LYMP2-007 (AID 979); conditions: LYMP2-007 lymphoblastoid cell viability; series mostly up to 92.2 µM
Outline: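 Luminescent ATP signal (CellTiter-Glo) serves as the viability read-out after 24 hr compound treatment of lymphoblastoid cells in complete medium at 37 C. Concentration-response data were fitted to the Hill equation to give AC50 values.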

[20] = qHTS assay to identify small molecules that stimulate interleukin-8 (IL-8) secretion (AID 651758; active = well fitted activation curve with a large enough effect in the signal ratio; the % refers to the signal ratio; note: potency is the fitted concentration of half-maximal effect); conditions: HTRF ratio (665/615); series mostly up to 92.2 µM
Outline: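 THP-1 cells (2000/well) exposed to compound 16 h at 37 C; secreted IL-8 then detected by HTRF with cryptate- and XL665-labelled anti-IL-8 antibody pair after 1-3 h at room temperature.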

Measured: Potency

DNA polymerase eta (Homo sapiens), sequence (Q9Y253 whole entry, looked up): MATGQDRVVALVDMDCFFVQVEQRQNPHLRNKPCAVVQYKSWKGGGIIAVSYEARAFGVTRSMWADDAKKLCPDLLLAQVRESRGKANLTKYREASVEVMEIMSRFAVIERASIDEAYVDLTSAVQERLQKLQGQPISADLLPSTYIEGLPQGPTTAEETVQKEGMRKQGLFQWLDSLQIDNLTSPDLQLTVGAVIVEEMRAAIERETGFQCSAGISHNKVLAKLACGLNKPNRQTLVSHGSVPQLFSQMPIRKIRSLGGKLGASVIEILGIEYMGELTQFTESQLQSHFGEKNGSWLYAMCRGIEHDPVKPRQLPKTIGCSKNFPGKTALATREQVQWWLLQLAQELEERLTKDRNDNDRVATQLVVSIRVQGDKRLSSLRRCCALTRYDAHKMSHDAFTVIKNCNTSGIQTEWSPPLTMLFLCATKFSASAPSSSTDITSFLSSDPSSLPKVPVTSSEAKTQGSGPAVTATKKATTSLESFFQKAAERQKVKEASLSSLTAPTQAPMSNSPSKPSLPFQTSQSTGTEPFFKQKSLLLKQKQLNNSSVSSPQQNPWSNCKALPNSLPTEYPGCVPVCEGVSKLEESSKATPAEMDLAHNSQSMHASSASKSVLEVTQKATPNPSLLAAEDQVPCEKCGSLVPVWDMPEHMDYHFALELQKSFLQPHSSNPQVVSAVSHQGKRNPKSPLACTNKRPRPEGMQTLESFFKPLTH
Cytochrome P450 2C9 (Homo sapiens), sequence (P11712 whole entry, looked up): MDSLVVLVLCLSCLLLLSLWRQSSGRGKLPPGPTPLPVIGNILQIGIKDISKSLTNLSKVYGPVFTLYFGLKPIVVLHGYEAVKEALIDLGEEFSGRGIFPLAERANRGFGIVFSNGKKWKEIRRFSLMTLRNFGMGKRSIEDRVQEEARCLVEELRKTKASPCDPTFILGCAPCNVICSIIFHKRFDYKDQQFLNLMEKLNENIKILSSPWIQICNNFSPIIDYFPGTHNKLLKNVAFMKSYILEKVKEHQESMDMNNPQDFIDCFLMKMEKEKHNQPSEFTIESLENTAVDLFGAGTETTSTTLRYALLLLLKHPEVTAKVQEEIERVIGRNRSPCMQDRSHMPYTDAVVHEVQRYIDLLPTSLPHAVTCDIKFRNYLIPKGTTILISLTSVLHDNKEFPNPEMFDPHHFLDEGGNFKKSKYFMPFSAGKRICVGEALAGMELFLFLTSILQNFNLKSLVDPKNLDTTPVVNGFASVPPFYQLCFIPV
DNA polymerase kappa (Homo sapiens), sequence (Q9UBT6 whole entry, looked up): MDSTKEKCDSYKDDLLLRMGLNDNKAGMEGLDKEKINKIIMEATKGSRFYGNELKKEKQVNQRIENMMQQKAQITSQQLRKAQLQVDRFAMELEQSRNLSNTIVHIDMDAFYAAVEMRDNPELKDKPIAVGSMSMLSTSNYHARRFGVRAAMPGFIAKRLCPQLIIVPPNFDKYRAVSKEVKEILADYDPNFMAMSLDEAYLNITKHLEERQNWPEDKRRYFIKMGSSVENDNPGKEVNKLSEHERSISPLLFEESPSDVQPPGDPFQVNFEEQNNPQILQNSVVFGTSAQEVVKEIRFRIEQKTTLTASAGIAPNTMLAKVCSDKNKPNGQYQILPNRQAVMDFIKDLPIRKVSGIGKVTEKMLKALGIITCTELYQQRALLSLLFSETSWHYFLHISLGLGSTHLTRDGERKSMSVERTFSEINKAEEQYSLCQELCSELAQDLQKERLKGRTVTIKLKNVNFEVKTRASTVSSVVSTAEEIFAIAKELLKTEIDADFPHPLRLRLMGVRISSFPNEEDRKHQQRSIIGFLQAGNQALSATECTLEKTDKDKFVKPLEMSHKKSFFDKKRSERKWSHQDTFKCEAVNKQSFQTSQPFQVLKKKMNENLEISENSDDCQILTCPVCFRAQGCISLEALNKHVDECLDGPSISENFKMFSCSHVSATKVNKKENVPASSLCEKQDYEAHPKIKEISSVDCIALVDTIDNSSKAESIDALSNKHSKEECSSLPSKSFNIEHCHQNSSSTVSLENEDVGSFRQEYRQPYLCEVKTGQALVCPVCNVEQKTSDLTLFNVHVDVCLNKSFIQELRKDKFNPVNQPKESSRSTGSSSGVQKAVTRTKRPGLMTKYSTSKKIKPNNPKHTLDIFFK
Lethal(3)malignant brain tumor-like protein 1 (Homo sapiens), sequence (Q9Y468 whole entry, looked up): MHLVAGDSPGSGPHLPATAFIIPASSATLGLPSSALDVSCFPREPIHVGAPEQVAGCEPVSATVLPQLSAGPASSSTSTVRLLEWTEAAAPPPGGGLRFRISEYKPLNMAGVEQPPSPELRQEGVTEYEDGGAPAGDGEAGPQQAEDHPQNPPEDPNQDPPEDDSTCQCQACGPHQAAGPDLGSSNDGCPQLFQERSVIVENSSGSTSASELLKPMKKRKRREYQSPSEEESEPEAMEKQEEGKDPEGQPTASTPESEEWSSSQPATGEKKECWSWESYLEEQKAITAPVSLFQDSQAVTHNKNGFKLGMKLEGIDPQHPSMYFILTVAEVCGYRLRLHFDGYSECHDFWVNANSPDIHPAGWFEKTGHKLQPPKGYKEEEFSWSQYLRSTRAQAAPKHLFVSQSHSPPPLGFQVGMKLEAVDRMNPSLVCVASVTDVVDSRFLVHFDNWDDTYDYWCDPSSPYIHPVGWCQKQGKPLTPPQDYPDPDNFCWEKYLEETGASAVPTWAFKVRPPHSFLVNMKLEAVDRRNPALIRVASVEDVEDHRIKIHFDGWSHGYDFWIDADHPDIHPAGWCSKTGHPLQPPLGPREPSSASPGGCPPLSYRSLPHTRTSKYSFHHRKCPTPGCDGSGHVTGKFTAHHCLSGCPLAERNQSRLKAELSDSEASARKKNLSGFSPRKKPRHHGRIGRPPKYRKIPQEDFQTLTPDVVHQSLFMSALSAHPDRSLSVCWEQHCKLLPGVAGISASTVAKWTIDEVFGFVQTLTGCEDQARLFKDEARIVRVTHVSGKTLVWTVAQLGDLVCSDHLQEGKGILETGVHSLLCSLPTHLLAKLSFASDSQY

Cc1cc(/C=C2/C(=O)NC(=O)N(Cc3ccco3)C2=O)c(C)n1-c1ccc(C(=O)O)cc1
active: [1] 9.47 µM | [2] 18.9 µM | [3] 60.1 µM

CCN1C[C@@]2(COC)[C@H](O)C[C@H](OC)[C@@]34[C@@H]5C[C@@]6(O)[C@H](OC(=O)c7ccccc7)[C@H]5[C@@](OC(C)=O)([C@H]([C@@H](OC)[C@H]23)[C@H]14)[C@H](O)[C@@H]6OC
inactive: [4]

c1cc(OCC2CO2)cc(OCC2CO2)c1 (stereo not given)
active: [5] 31.6 µM | [6] 25.1 µM | [7] 39.8 µM | [8] 25.1 µM | [9] 20 µM | [10] 39.8 µM | [11] 39.8 µM | [12] 50.1 µM | [13] 39.8 µM | [14] 39.8 µM | [15] 50.1 µM | [16] 50.1 µM | [17] 39.8 µM | [18] 39.8 µM | [19] 39.8 µM | [20] 42.2 µM
